Data reported in PubChem BioAssay (NCI).
About 83,000 compounds went through this panel and 20% of them were active in at least one assay; those are over-represented in the sample as a whole.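 Values shown are percent growth following 48 h exposure of cells in 96-well plates to a single concentration of compound; below 10 was considered active.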 Calls of active or inactive are those of the source.

test system: HCT-15 colon; experiment: NCI-60 one-dose screen, 48 h (100 = growth as untreated, 0 = no growth, -100 = all killed); conditions: 10 µM unless noted

SMILES	growth
COc1cc2c(cc1OC)C(C)N(S(N)(=O)=O)CC2 (stereo not drawn)	102% (inactive)
CCCC/C(CC)=N\NS(=O)(=O)c1ccc([N+](=O)[O-])cc1	107% (inactive)
O=[N+]([O-])c1ccc(O)cc1Br	101% (inactive)

test system: HT29 colon; experiment: as above; conditions: 10 µM unless noted

SMILES	growth
COc1ccc(C(O)c2cc3c(N)c(C(=O)Nc4cccc(Br)c4)sc3nc2C)cc1 (stereo not drawn)	8.32% (active)
CC/C(=C(/c1ccc(Cl)cc1)c1ccc(OCCN2CCCCC2)cc1)c1ccc(OC)cc1	11.9% (inactive)
CCOC(=O)c1c2c(n3cccc(F)c13)C(=O)c1ncccc1C2=O	8.73% (active)
CC(=O)O[C@@H]1C[C@]2(C(C)C)O[C@@]1(C)[C@@H]1CCC(C)=C1[C@@H]2OC(=O)/C=C/c1ccccc1	74.8% (inactive)
O=C(O)c1ccc(-n2cc(/C=N/Nc3ccccc3)c(-c3ccc(F)cc3F)n2)cc1	90.5% (inactive)
O=C(NCc1ccc(Cl)cc1Cl)C1CCC(=O)N1c1cccs1 (stereo not drawn)	89.9% (inactive)
CCSc1oc(-c2ccccc2)nc1[P+](c1ccccc1)(c1ccccc1)c1ccccc1	1.21% (active)
O=C1C(=O)N(Cc2ccc(-c3ccccc3)cc2)c2ccc(OC(F)(F)F)cc21	9.07% (active)
Cc1nc2sc(C(=O)Nc3ccc(Br)cc3)c(N)c2cc1C(O)c1ccccc1 (stereo not drawn)	36.7% (inactive)
O=C(Cn1cc(CSc2nc3ccccc3o2)nn1)Nc1ccc(F)cc1F	128% (inactive)
COC(=O)c1nc(-c2ccc(C)cc2)oc1S(=O)(=O)c1cccc(OC)c1	97.1% (inactive)
COc1ccc(C/C(C)=C(/c2ccc(OCCN(C)C)cc2)c2ccc(OC(=O)NCc3ccccc3)cc2)cc1	-13.7% (active)
COc1ccc(/C=C(\C#N)n2nnc3cc(F)c(F)cc32)cc1	6.99% (active)
COC(=O)c1c2c(c(C)[n+]([O-])c1C)C(=O)C(NCc1cccc(OC)c1)=CC2=O	11.4% (inactive)
COc1ccc(-c2nc3cc(C(=O)NCc4ccccc4)ccc3n2C2CCCCC2)cc1	28.1% (inactive)
CCN(CC)CCn1c2ccc(OC)cc2c2sc3cc(OC)ccc3c(=O)c21	0.172% (active)
COc1ccc(C(=O)N2c3ccccc3Sc3ccccc32)c(OC)c1	-0.815% (active)
CCN1CCN(C(=O)[C@]23CCC(C)(C)C[C@@H]2C2=CC[C@@H]4[C@@]5(C)CCC(=O)C(C)(C)[C@@H]5CC[C@@]4(C)[C@]2(C)CC3)CC1	8.29% (active)
Clc1ccc2c(NC3CCC(N4CCOCC4)CC3)ccnc2c1 (stereo not drawn)	84.7% (inactive)
CCCOC(=O)Nc1nc2ccc(SCC(C)C)cc2s1	15.9% (inactive)

SMILES	growth
COc1ccc(Nc2ncc(Br)c(NCCCNC(=O)c3cccs3)n2)cc1	51.6% (inactive)
N#Cc1c(-c2ccccc2)cc(-c2ccc(Nc3nc(Nc4ccc(Cl)cc4)nc(Nc4ccc(Cl)cc4)n3)cc2)nc1N	9.85% (active)
COC(=O)c1c(C)c2n(c1C)C(=O)C(c1ccccc1)=C2	87.1% (inactive)
COc1ccc(Nc2ncc(Br)c(NCCCNC(=O)C3CCCC3)n2)cc1	47.5% (inactive)
C=CCn1c(C)nc2ccc(Nc3nc(Nc4ccc5nc(C)n(CC=C)c5c4)c4ccccc4n3)cc21	-96.7% (active)
O=C(O)c1cn(C2CC2)c2cc(N3CCN(Cc4ccc5ccccc5c4O)CC3)c(F)cc2c1=O	-32.4% (active)
N#C/C(=C\c1c(-c2ccccc2)[nH]c2ccccc12)C(N)=O	67.4% (inactive)
COc1ccc(C2CC(c3ccc(Nc4nc(Nc5ccccc5)nc(Nc5ccccc5)n4)cc3)=NN2C(C)=O)cc1 (stereo not drawn)	101% (inactive)
COc1cc2c(c(OC)c1OC)CCC(c1cccc(C(=O)Nc3cccc(Cl)c3)c1)O2 (stereo not drawn)	63.6% (inactive)
COc1cc(OCc2cccc(Br)c2C)cc(OC)c1C=O	75% (inactive)
COC1=CC(c2ccc[nH]2)=N/C1=C\c1[nH]c(C)c(C(=O)OC(C)C)c1C	-11.6% (active)
CCCc1c(OC(=O)c2ccccc2)nc2[nH]c(=O)sc2c1C	104% (inactive)
CN(C)c1ccc(-c2c(C#N)c(N)nn2C(=O)c2ccc(NC(=O)c3ccccn3)cc2)cc1	113% (inactive)
CC1CCN(CCOc2ccc(CNc3ccc4nc(CCC5CCCCC5)[nH]c4c3)cc2)CC1	10% (inactive)
COc1cc2c(cc1OCCCN1CCN(CCCOc3cc4c(cc3OC)C(=O)N3CCC[C@H]3C=N4)CC1)C=CC(C)(C)O2	-100% (active)
Oc1c(I)cc(I)cc1CNCCN(Cc1ccccn1)Cc1ccccn1	-37% (active)
O=CN1N=C(c2cccc(Nc3ccnc4cc(Cl)ccc34)c2)CC1c1ccccc1 (stereo not drawn)	-2% (active)
COc1cc2c(cc1OC)C(C)N(S(N)(=O)=O)CC2 (stereo not drawn)	99.8% (inactive)
CCCC/C(CC)=N\NS(=O)(=O)c1ccc([N+](=O)[O-])cc1	106% (inactive)
O=[N+]([O-])c1ccc(O)cc1Br	92.6% (inactive)
